A selection: hits, their analogues and other compounds. The true share with any hit is near 2%.
TDP-43 yeast inh – qHTS of TDP-43 Inhibitors; TDP-43 expressing yeast growth rescue, BacTiter-Glo, 24 h; Potency, µM (top dose mostly 46.1 µM), usual class: activators; 410,000 tested, 1.8% active; AID 652104, 2013; further: nearly all actives have a fitted effect of over 50% in size
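Cell-based yeast growth screen: TDP-43 expression induced in galactose, inoculum OD600=0.02 after raffinose pregrowth to mid-log. Read-out BacTiter-Glo luminescence at 24 hr, 30 deg C; inhibition of toxicity seen as signal increase.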
GRP78 ERSR act – qHTS for Inducers of the Endoplasmic Reticulum Stress Response (ERSR) in Human Glioma: qHTS; 420,000 tested, 0.02% active; U87-MG GRP78 promoter luciferase reporter, 16 h; AID 602332, 2012; Potency, µM, hits mostly activators; further: series mostly up to about 76 µM; nearly all actives have a fitted effect of over 35% in size
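ERSR induction read as luciferase luminescence (Bright-Glo, 10 min at room temperature) in stably transfected human U87-MG glioma cells exposed to compounds for 16 h, using GRP78 as sensor.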
FUS suppressor – qHTS for Suppressors of FUS Proteinopathy: Primary screen using FUS-linked yeast assay | S. cerevisiae FUS-expressing, growth rescue, OD600, 24 h | AID 1347120, 2019 | Potency, µM (highest dose often 76.6 µM), actives largely listed as activators | 390,000 tested, 0.24% active; further: nearly all actives have a fitted effect of over 55% in size
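Restored growth of FUS-toxic S. cerevisiae, read as 600 nm absorbance after 24 h at 30C in galactose medium (starting OD 0.005). Controls CP55940 and DMSO.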
Abeta yeast res – qHTS for compounds that reverse cellular toxicity of Amyloid beta (A-beta) peptide in yeast: Primary Screen. yeast expressing A-beta42, growth rescue, OD600, 48 h; response scale: 0% DMSO, 100% iron-clioquinol control. Potency, µM (highest dose often 46.1 µM), actives largely listed as activators. 410,000 tested, 0.063% active. AID 1347071, 2019; further: nearly all actives have a fitted effect of over 55% in size
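Yeast A-beta toxicity model in growth medium with pinned compounds, 48 h at 30 C; growth read as absorbance at 600 nm. Normalized to FeCl3/clioquinol equimolar mix (positive) and DMSO (negative).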
MBNL1 CUG block – qHTS Assay for Inhibitors of MBNL1-poly(CUG) RNA binding | Muscleblind-like protein 1 (Homo sapiens), Q9NR56 | TR-FRET MBNL1-His/biotin-(CUG)12 binding, 665/545 ratio | Potency, µM (doses to about 57.5 µM), hits mostly inhibitors | 280,000 tested, 0.036% active | AID 2675, 2010; active means well fitted inhibition curve with a large enough effect in the signal ratio, with a control signal flat, not every such curve was filed as active; inconclusive means small, poorly fitted or top-dose-only effect, or effect the other way, or a change in a side signal; inactive means no such curve, though single readings can be large or run the other way; the % refers to the signal ratio
Target sequence (Q9NR56 whole entry, looked up): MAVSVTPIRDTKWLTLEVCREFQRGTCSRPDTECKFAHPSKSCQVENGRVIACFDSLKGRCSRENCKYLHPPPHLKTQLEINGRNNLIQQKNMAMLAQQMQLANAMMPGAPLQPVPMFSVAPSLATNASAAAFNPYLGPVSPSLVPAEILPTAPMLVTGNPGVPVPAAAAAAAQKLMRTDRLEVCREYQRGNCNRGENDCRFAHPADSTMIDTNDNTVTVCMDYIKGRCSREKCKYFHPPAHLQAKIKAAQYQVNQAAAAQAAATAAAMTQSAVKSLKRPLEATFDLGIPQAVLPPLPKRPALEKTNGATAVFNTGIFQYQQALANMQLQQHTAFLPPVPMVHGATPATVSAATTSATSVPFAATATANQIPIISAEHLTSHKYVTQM
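Compounds (final 92 nM to 58 uM) are added to His-tagged MBNL1 and biotin-(CUG)12, then terbium anti-His antibody and streptavidin-XL665 (5 nM final). After 60 min at room temperature, the 665/545 nm ratio is read.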
aSyn rescue – qHTS of alpha-syn Inhibitors | Potency, µM (doses to about 46.1 µM), most hits filed as activators | Yeast expressing alpha-synuclein, growth rescue, BacTiter-Glo, 24 h | 370,000 tested, 0.14% active; further: nearly all actives have a fitted effect of over 65% in size
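Readout is rescue of growth in alpha-synuclein-expressing yeast, so inhibitors of toxicity appear as activators. Growth after 24 hr at 30 deg C in galactose medium is quantified by luminescence.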
Hits are given with their value; [ ] = another dose, or the depositor's remark. Unless noted, the call rests on the fitted dose curve; in most records, active means well fitted curve in the direction sought with a large enough effect; inconclusive means small, poorly fitted or top-dose-only effect, or another doubt; inactive means no such curve, though single readings can be large; an effect the other way counts as inactive or inconclusive.

How did CN(Cc1ccccc1)C(=O)c1oc(=O)c2ccccc2c1-c1ccccc1 do in these assays?
TDP-43 yeast inh: 14µM; GRP78 ERSR act: inactive; Abeta yeast res: inactive; MBNL1 CUG block: inactive; aSyn rescue: inactive

What do the screens show for `COc1ccc(N2C(=O)CC(N3CCC(O)(c4cccc(C(F)(F)F)c4)CC3)C2=O)cc1` (configuration not stated)?
TDP-43 yeast inh: 17.8µM; GRP78 ERSR act: inactive; FUS suppressor: inactive; Abeta yeast res: inactive; MBNL1 CUG block: inactive; aSyn rescue: inactive

What do the screens show for `COc1ccc(C(=O)NCC2Cc3cc(F)cc(-c4cncnc4)c3O2)cc1` (configuration not stated)?
GRP78 ERSR act: inactive

How did CC(C)(C)c1ccc(C(=O)NNc2cc(N3CCCCC3)nc(N3CCCCC3)n2)cc1 do in these assays?
TDP-43 yeast inh: inactive; GRP78 ERSR act: inactive; FUS suppressor: inconclusive; Abeta yeast res: inactive; MBNL1 CUG block: inconclusive; aSyn rescue: inactive

Results for CCc1ccc(NC(=O)c2noc3c2CCCCC3)cc1 ?
TDP-43 yeast inh: inactive; GRP78 ERSR act: inactive; FUS suppressor: inactive; Abeta yeast res: inactive; MBNL1 CUG block: inactive; aSyn rescue: inactive

What do the screens show for `CCc1cc(=O)oc2c3c(cc(OCC(=O)NCc4ccco4)c12)OC(C)(C)CC3`?
TDP-43 yeast inh: 35µM; GRP78 ERSR act: inactive; FUS suppressor: inactive; Abeta yeast res: inactive; MBNL1 CUG block: inactive; aSyn rescue: inactive

How did CC(=O)N1CC(c2ccccc2)C(c2ccc(Cl)cc2)=N1 (configuration not stated) do in these assays?
TDP-43 yeast inh: 11µM; GRP78 ERSR act: inactive; Abeta yeast res: inactive; MBNL1 CUG block: inactive; aSyn rescue: inactive

Results for Cc1cc(S(=O)(=O)c2ccc(Cl)cc2)nc(S(=O)(=O)c2ccc(Cl)cc2)c1C#N ?
TDP-43 yeast inh: 3.5µM; GRP78 ERSR act: inactive; FUS suppressor: inactive; Abeta yeast res: inactive; aSyn rescue: inactive

What do the screens show for `CCCCS(=O)(=O)c1oc(-c2ccc(F)cc2)nc1S(=O)(=O)c1ccccc1`?
TDP-43 yeast inh: 14.1µM; GRP78 ERSR act: inactive; FUS suppressor: inactive; Abeta yeast res: inactive

Results for C[C@@H]1[C@H](c2ccccc2)OCCS(=O)(=O)N1Cc1ccccc1Br ?
GRP78 ERSR act: inactive

What do the screens show for `CN(Cc1cnc2nc(N)nc(N)c2n1)c1ccc(C(=O)NC(CCC(=O)O)C(=O)O)cc1C(F)(F)F` (configuration not stated)?
TDP-43 yeast inh: inactive; GRP78 ERSR act: inactive; Abeta yeast res: inactive; aSyn rescue: inactive

How did Fc1ccc(-c2cc3nc4c(c(N5CCOCC5)n3n2)CCCC4)cc1 do in these assays?
TDP-43 yeast inh: 16µM; GRP78 ERSR act: inactive; FUS suppressor: inactive; Abeta yeast res: inactive; MBNL1 CUG block: inactive; aSyn rescue: inactive

What do the screens show for `COc1ccc(Cl)cc1NC(=O)COC(=O)c1c(-c2ccccc2)noc1C`?
TDP-43 yeast inh: 13µM; GRP78 ERSR act: inactive; FUS suppressor: inactive; Abeta yeast res: inconclusive; aSyn rescue: inactive

What do the screens show for `COc1ccc(C2=CC(=O)CC(c3ccccc3)C2)cc1` (configuration not stated)?
TDP-43 yeast inh: 18µM; GRP78 ERSR act: inactive; FUS suppressor: inactive; Abeta yeast res: inactive; MBNL1 CUG block: inconclusive; aSyn rescue: inactive

How did COc1ccc(-c2nc(CSCC(=O)N3CCN(C)CC3)c(C)o2)cc1OC do in these assays?
TDP-43 yeast inh: inactive; GRP78 ERSR act: inactive; FUS suppressor: inactive; Abeta yeast res: inactive; MBNL1 CUG block: inconclusive; aSyn rescue: inactive

How did O=C(Nc1ccccc1Oc1ccccc1)c1cccc([N+](=O)[O-])c1 do in these assays?
TDP-43 yeast inh: 14µM; GRP78 ERSR act: inactive; FUS suppressor: inactive; Abeta yeast res: inactive; MBNL1 CUG block: inconclusive; aSyn rescue: inconclusive

What do the screens show for `COc1ccc(Nc2cccccc2=O)cc1`?
TDP-43 yeast inh: 11µM; GRP78 ERSR act: inactive; FUS suppressor: inactive; Abeta yeast res: inactive; MBNL1 CUG block: inconclusive; aSyn rescue: inactive

How did Cc1ccc(NC(=O)C2COc3ccccc3O2)cc1 (configuration not stated) do in these assays?
TDP-43 yeast inh: inactive; GRP78 ERSR act: inactive; FUS suppressor: inactive; Abeta yeast res: inactive; MBNL1 CUG block: inactive; aSyn rescue: inactive

What do the screens show for `COCc1c(C(=O)N2CCN(C3CCCC3)CC2)cnn1-c1nccc(-c2cc(C)sc2C)n1`?
GRP78 ERSR act: inactive

What do the screens show for `COc1ccc2cc3cc(C(=O)N4CCCCCC4)oc3nc2c1`?
TDP-43 yeast inh: inactive; GRP78 ERSR act: inactive; FUS suppressor: inactive; Abeta yeast res: inactive; MBNL1 CUG block: inconclusive; aSyn rescue: inactive

What do the screens show for `COc1cc(C(O)c2nc(-c3csc4ccccc34)cs2)ccc1F` (configuration not stated)?
TDP-43 yeast inh: 20µM; GRP78 ERSR act: inactive; FUS suppressor: inactive; Abeta yeast res: inconclusive; aSyn rescue: inconclusive

How did COc1ccc(OC)c(-c2nc(C(=O)NCC3CCCO3)cc3c2[nH]c2ccccc23)c1 (configuration not stated) do in these assays?
TDP-43 yeast inh: inconclusive; GRP78 ERSR act: inactive; FUS suppressor: inactive; Abeta yeast res: inactive; MBNL1 CUG block: inactive; aSyn rescue: inactive

How did O=C(C1CCN(c2ncnc3c2nc2n3CCCCC2)CC1)N1CCN(c2ccccc2F)CC1 do in these assays?
TDP-43 yeast inh: inactive; GRP78 ERSR act: inactive; FUS suppressor: inactive; Abeta yeast res: inactive; MBNL1 CUG block: inactive; aSyn rescue: inactive

Results for Cc1ccnn1CC(=O)N1CCOc2c(cc(-c3csc4ccccc34)cc2OC2CCOC2)C1 (configuration not stated) ?
GRP78 ERSR act: inactive

How did O=C1NC(=O)C2(CCc3ccccc32)N1 (configuration not stated) do in these assays?
TDP-43 yeast inh: inactive; GRP78 ERSR act: inactive; FUS suppressor: inactive; Abeta yeast res: inactive; MBNL1 CUG block: inactive; aSyn rescue: inactive

Results for CCS(=O)(=O)c1oc(-c2ccc(F)cc2)nc1S(=O)(=O)c1ccc(Br)cc1 ?
TDP-43 yeast inh: 28.2µM; GRP78 ERSR act: inactive; FUS suppressor: inactive; Abeta yeast res: inactive

What do the screens show for `O=C(/C=C/c1ccc2c(c1)OCCCO2)c1ccccc1O`?
TDP-43 yeast inh: 13µM; GRP78 ERSR act: inconclusive; Abeta yeast res: inactive; MBNL1 CUG block: inactive; aSyn rescue: inactive

What do the screens show for `CN1C2CCC1CC(NC(=O)n1c(=O)[nH]c3ccccc31)C2` (configuration not stated)?
GRP78 ERSR act: inactive

Results for CCc1nc(CN2CCOc3ccc(C(O)C4CCCCC4)cc3C2)c(C)[nH]1 (configuration not stated) ?
GRP78 ERSR act: inactive

What do the screens show for `Cc1ccc(C(=O)CCNc2ccc(Br)cc2)o1`?
TDP-43 yeast inh: inactive; GRP78 ERSR act: inactive; FUS suppressor: inactive; Abeta yeast res: inactive; MBNL1 CUG block: inactive; aSyn rescue: inactive

What do the screens show for `CC1CCCCC1Nc1nc2ccc(Cl)cc2n2cnnc12` (configuration not stated)?
TDP-43 yeast inh: 13µM; GRP78 ERSR act: inactive; FUS suppressor: inactive; Abeta yeast res: inactive; MBNL1 CUG block: inactive; aSyn rescue: inactive

What do the screens show for `COC(=O)[C@]1(C#N)CC(=O)N(C)[C@@H]1c1ccccc1`?
FUS suppressor: inactive

Screens as filed in PubChem BioAssay.
